# Potency and affinity values are given separately. Calls of active or inactive are those of the source. Where a call stands in place of a potency, no number is given. The rule behind the calls is not given here.
# Target: UDP-galactopyranose mutase (Mycobacterium tuberculosis (strain ATCC 25618 / H37Rv)) (UniProt P9WIQ1)
# Test: Mycobacterium tuberculosis UGM enzyme inhibition, dose response confirmation, purified biochemical assay (AID 540359)
# Conditions: plate reader activity; series mostly up to 50 µM
# Chain of UDP-galactopyranose mutase (Mycobacterium tuberculosis (strain ATCC 25618 / H37Rv)) (P9WIQ1 whole entry, looked up): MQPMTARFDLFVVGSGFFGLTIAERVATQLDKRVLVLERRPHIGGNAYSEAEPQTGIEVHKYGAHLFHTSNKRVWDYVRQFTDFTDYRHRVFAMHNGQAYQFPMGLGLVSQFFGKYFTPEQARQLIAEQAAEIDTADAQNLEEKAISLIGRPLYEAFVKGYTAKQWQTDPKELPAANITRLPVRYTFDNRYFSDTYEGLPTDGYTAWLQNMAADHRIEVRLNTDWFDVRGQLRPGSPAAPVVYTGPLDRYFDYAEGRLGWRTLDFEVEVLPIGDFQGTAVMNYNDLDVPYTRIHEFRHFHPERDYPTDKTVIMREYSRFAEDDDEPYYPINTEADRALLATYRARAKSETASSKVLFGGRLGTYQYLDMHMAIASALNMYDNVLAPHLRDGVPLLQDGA
row,Compound,outcome
1,O=C(/C=C/c1ccc2c(c1)OCO2)c1c(O)n(CCc2ccccc2)c(=O)[nH]c1=O,inactive
2,COc1ccc(-n2c(O)c(/C=C3\C=Nc4ccc(Br)cc43)c(=O)[nH]c2=O)cc1,inactive
3,N#C/C(=C(/O)CSc1ccccc1C(=O)O)c1nc2ccccc2s1,inactive
4,CCN(CC)CCCNC(=O)c1cc(Sc2nnc(C)s2)nc2ccccc12,inactive
5,COc1ccccc1NC(=O)c1sc2nc(Cc3ccccc3)cc(C(F)(F)F)c2c1N,inactive
6,Cn1nc(C(=O)Nc2cc(Cl)ccc2N2CCCC2)c2ccccc2c1=O,inactive
7,CC(C)OC(=O)CC(=O)c1sc2nc3c(cc2c1N)CN(C)CC3,inactive
8,COC(=O)C1=CC(C(=O)c2cccs2)=NN(c2ccc(OC)cc2)C1C(=O)OC (stereo not drawn),inactive
9,O=C(O)c1ccccc1C(=O)OCCCCOC(=O)c1ccccc1C(=O)O,inactive
10,COc1ccc(OC)c(/C=C2\Oc3cc(OCC(=O)N4CCC[C@H]4C(=O)O)ccc3C2=O)c1,inactive
11,O=C(Nc1ccccc1F)C(=Cc1sc(N2CCOCC2)nc1-c1ccccc1)C(=O)Nc1ccccc1F,inactive
12,C=CCn1ccc(=NC=C(C#N)C#N)c2ccccc21,inactive
13,O=C(COC(=O)CN1C(=O)NC2(CCCC2)C1=O)NCc1ccc(Cl)cc1Cl,inactive
14,CCOc1ccc(C(C(=O)NC2CCCC2)N(C(=O)CNC(=O)c2ccco2)c2cccnc2)cc1 (stereo not drawn),inactive
15,CN(CC(=O)NC1CC1)S(=O)(=O)c1ccc(Br)cc1,inactive
16,O=C(Cc1cccs1)Nc1cc(SCCO)cc([N+](=O)[O-])c1,inactive
17,COc1cccc(C(=O)OCC(=O)NCc2ccc3c(c2)OCO3)c1OC,inactive
18,O=C(COC(=O)COc1cccc(Br)c1)NCc1ccc2c(c1)OCO2,inactive
19,COc1ccccc1N1N=C(C(=O)c2ccccc2)C2C(=O)N(c3ccc(Br)cc3)C(=O)C21 (stereo not drawn),inactive
20,COc1cc2c3nnc(-c4ccccc4)c-3cn(Cc3ccccc3F)c2cc1OC,inactive
21,COc1cc(OC)cc(C(=O)Nc2cc(C)nn2-c2ccccc2)c1,inactive
22,COc1ccc2c(c1)c1nc3ccccc3nc1n2CC(=O)OC(C)C,inactive
23,CCOc1cc(/C=C2\CCCc3c2nc2ccccc2c3C(=O)O)ccc1OC,inactive
24,CC(=O)NC(Cc1ccccc1)C(=O)OCC(=O)c1ccccc1 (stereo not drawn),inactive
25,CCN(CC)C(=O)C1c2ccccc2Oc2ccccc21,inactive
26,CCN(C(=O)COC(=O)c1ccc(O)cc1O)c1c(N)n(Cc2ccccc2)c(=O)[nH]c1=O,inactive
27,COc1ccc(N(CC(=O)N/N=C/c2ccc(-c3ccc([N+](=O)[O-])cc3)o2)S(=O)(=O)c2ccc(C)cc2)cc1,inactive
28,NC(=O)c1c(NC(=O)C2COc3ccccc3O2)sc2c1CCN(Cc1ccccc1)C2 (stereo not drawn),inactive

# Source: PubChem BioAssay AID540359 (Broad Institute, 2011)
